This is an account of results in ChEMBL document CHEMBL5598561, “ASAP - In vitro binding kinetics” (2024).

This test concerns the target Nonstructural protein 3 (Zika virus) (UniProt A0A024AXB9). As to conditions: PRVABC59, Concentration 10.0 uM.

Nonstructural protein 3 (Zika virus), sequence (A0A024AXB9 as listed by the source): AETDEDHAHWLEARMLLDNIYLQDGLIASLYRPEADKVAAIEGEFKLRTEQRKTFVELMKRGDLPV

As to `O=C(Nc1ccc2c(c1)CNC2)c1cccc(-c2cnco2)c1`, where the note is “Immobilization level 12000.0 pg/mm2, Rmax 4.0 pg/mm2, ka 566629.865 M-1s-1, kd 1.936 1/s”, the pKD worked out at 5.47.
Regarding `Cc1ccc(C(=O)Nc2ccc3c(c2)CNC3)c2[nH]ncc12`, the pKD stood at 4.72 (Immobilization level 10000.0 pg/mm2, Rmax 28.0 pg/mm2, ka 287009.784 M-1s-1, kd 5.44 1/s); 4.63 (Immobilization level 12000.0 pg/mm2, Rmax 65.0 pg/mm2, ka 163548.417 M-1s-1, kd 3.844 1/s); 4.66 (Immobilization level 13000.0 pg/mm2, Rmax 48.0 pg/mm2, ka 218448.051 M-1s-1, kd 4.78 1/s).
Regarding `CN1Cc2ccc(NC(=O)c3cc(Cl)cc4[nH]ncc34)cc2C1`, the pKD was determined as 5.77 (Immobilization level 10000.0 pg/mm2, Rmax 20.0 pg/mm2, ka 391825.056 M-1s-1, kd 0.668 1/s); 5.67 (Immobilization level 12000.0 pg/mm2, Rmax 38.0 pg/mm2, ka 177362.143 M-1s-1, kd 0.381 1/s); 5.76 (Immobilization level 13000.0 pg/mm2, Rmax 24.0 pg/mm2, ka 298987.187 M-1s-1, kd 0.52 1/s).
Take `O=C(Nc1ccc2c(c1)CNC2)c1nccc2[nH]ncc12`: under “Immobilization level 12000.0 pg/mm2, Rmax 10.0 pg/mm2, ka 215121.382 M-1s-1, kd 2.565 1/s”, the pKD is 4.92.
As to `O=C(Nc1ccc2c(c1)CNC2)c1cc(F)cc2[nH]ncc12`, the negative-log KD (pKD) (Immobilization level 10000.0 pg/mm2, Rmax 50.0 pg/mm2, ka 86776.347 M-1s-1, kd 0.122 1/s) turned out to be 5.85; the negative-log KD (pKD) (Immobilization level 12000.0 pg/mm2, Rmax 119.0 pg/mm2, ka 21922.372 M-1s-1, kd 0.021 1/s) amounted to 6.01; the pKD (Immobilization level 13000.0 pg/mm2, Rmax 93.0 pg/mm2, ka 46087.669 M-1s-1, kd 0.088 1/s) worked out at 5.72.
`O=C(Nc1ccc2c(c1)CNC2)c1cc(Cl)cc(-n2cccc2)c1` registered a pKD (Immobilization level 10000.0 pg/mm2, Rmax 42.0 pg/mm2, ka 59822.118 M-1s-1, kd 0.636 1/s) of 4.97; a pKD (Immobilization level 12000.0 pg/mm2, Rmax 78.0 pg/mm2, ka 29884.208 M-1s-1, kd 0.167 1/s) of 5.25; a pKD (Immobilization level 13000.0 pg/mm2, Rmax 57.0 pg/mm2, ka 51449.064 M-1s-1, kd 0.399 1/s) of 5.11.
On to `O=C(Nc1ccc2c(c1)CN(CC(F)F)C2)c1cc(Cl)cc2[nH]ncc12`, for which the pKD (Immobilization level 5500.0 pg/mm2, Rmax 11.0 pg/mm2, ka 80918.609 M-1s-1, kd 0.287 1/s) was 5.45.
On to `O=C(Nc1ccc2c(c1)CNC2)c1cc(Cl)ccc1SC1CCCC1`, for which the pKD reads like this: (Immobilization level 10000.0 pg/mm2, Rmax 23.0 pg/mm2, ka 575465.756 M-1s-1, kd 3.5 1/s) 5.22; (Immobilization level 12000.0 pg/mm2, Rmax 62.0 pg/mm2, ka 231361.37 M-1s-1, kd 1.925 1/s) 5.08; (Immobilization level 13000.0 pg/mm2, Rmax 43.0 pg/mm2, ka 253243.383 M-1s-1, kd 2.083 1/s) 5.08.
As for `O=C(Nc1ccc2c(c1)CNC2)c1cc(Br)cc2[nH]c(C3CCOCC3)nc12`, the pKD reads like this: (Immobilization level 10000.0 pg/mm2, Rmax 36.0 pg/mm2, ka 49989.202 M-1s-1, kd 0.558 1/s) 4.95; (Immobilization level 12000.0 pg/mm2, Rmax 42.0 pg/mm2, ka 41393.875 M-1s-1, kd 0.2 1/s) 5.32; (Immobilization level 13000.0 pg/mm2, Rmax 57.0 pg/mm2, ka 35403.894 M-1s-1, kd 0.403 1/s) 4.94.
`O=C(Nc1ccc2c(c1)CNC2)c1cc(Cl)ccc1OC1CCCC1` came in with a pKD (Immobilization level 12000.0 pg/mm2, Rmax 40.0 pg/mm2, ka 319034.623 M-1s-1, kd 3.897 1/s) of 4.91.
Turning to `N#C[C@]1(Nc2ccc3c(c2)CNC3)C(=O)Nc2ccc(Cl)cc21`, the pKD (Immobilization level 10000.0 pg/mm2, Rmax 25.0 pg/mm2, ka 264211.625 M-1s-1, kd 1.585 1/s) was found to be 5.22; the pKD (Immobilization level 12000.0 pg/mm2, Rmax 32.0 pg/mm2, ka 105814.14 M-1s-1, kd 0.856 1/s) stood at 5.09; the pKD (Immobilization level 13000.0 pg/mm2, Rmax 39.0 pg/mm2, ka 121808.508 M-1s-1, kd 1.295 1/s) was found to be 4.97.
As for `CC(C)(C)c1cc(Br)cc(C(=O)Nc2ccc3c(c2)CNC3)c1`, the pKD turned out to be 5.61 (Immobilization level 10000.0 pg/mm2, Rmax 22.0 pg/mm2, ka 615092.383 M-1s-1, kd 1.528 1/s); 5.43 (Immobilization level 12000.0 pg/mm2, Rmax 78.0 pg/mm2, ka 256799.727 M-1s-1, kd 0.952 1/s); 5.42 (Immobilization level 13000.0 pg/mm2, Rmax 43.0 pg/mm2, ka 306862.061 M-1s-1, kd 1.159 1/s).
`COC(=O)CNC(=O)[C@H](Nc1ccc2c(c1)CNC2)c1cc(Cl)cc(C2CC2)c1`: the negative logarithm of the KD (pKD) (Immobilization level 10000.0 pg/mm2, Rmax 43.0 pg/mm2, ka 346362.757 M-1s-1, kd 0.129 1/s) is 6.43; the pKD (Immobilization level 12000.0 pg/mm2, Rmax 59.0 pg/mm2, ka 177006.564 M-1s-1, kd 0.106 1/s) was 6.22; the pKD (Immobilization level 13000.0 pg/mm2, Rmax 62.0 pg/mm2, ka 244445.044 M-1s-1, kd 0.134 1/s) turned out to be 6.26.
For the molecule `O=C(Nc1ccc2c(c1)CNC2)c1c[nH]c2ncc(F)cc12`, for the setting “Immobilization level 5500.0 pg/mm2, Rmax 31.0 pg/mm2, ka 181164.217 M-1s-1, kd 6.639 1/s”, the negative logarithm of the KD (pKD) was 4.44.
`O=C(NC[C@H]1CCCO1)[C@H](Nc1ccc2c(c1)CNC2)c1cc(Cl)cc2[nH]ncc12` displayed a pKD (Immobilization level 10000.0 pg/mm2, Rmax 25.0 pg/mm2, ka 729483.46 M-1s-1, kd 0.307 1/s) of 6.38; a pKD (Immobilization level 12000.0 pg/mm2, Rmax 48.0 pg/mm2, ka 423834.605 M-1s-1, kd 0.21 1/s) of 6.31; a pKD (Immobilization level 13000.0 pg/mm2, Rmax 36.0 pg/mm2, ka 640560.866 M-1s-1, kd 0.251 1/s) of 6.41.
With `O=C(Nc1cnc2c(c1)CNCC2)c1cc(Cl)cc2[nH]ncc12`, the pKD was determined as 6.11 (Immobilization level 10000.0 pg/mm2, Rmax 20.0 pg/mm2, ka 1026935.718 M-1s-1, kd 0.802 1/s); 6.12 (Immobilization level 12000.0 pg/mm2, Rmax 35.0 pg/mm2, ka 607851.885 M-1s-1, kd 0.465 1/s); 6.17 (Immobilization level 13000.0 pg/mm2, Rmax 25.0 pg/mm2, ka 909514.232 M-1s-1, kd 0.608 1/s).
For the molecule `CCS(=O)(=O)c1ccc(Cl)cc1C(=O)Nc1ccc2c(c1)CNC2`, the pKD (Immobilization level 12000.0 pg/mm2, Rmax 28.0 pg/mm2, ka 273415.174 M-1s-1, kd 3.732 1/s) came out at 4.87.
Turning to `O=C(Nc1ccc2c(c1)OCCNC2)c1cc(Cl)cc2[nH]ncc12`, the negative logarithm of the KD (pKD) runs as follows: (Immobilization level 10000.0 pg/mm2, Rmax 33.0 pg/mm2, ka 475344.334 M-1s-1, kd 1.334 1/s) 5.55; (Immobilization level 12000.0 pg/mm2, Rmax 41.0 pg/mm2, ka 216924.489 M-1s-1, kd 0.865 1/s) 5.4; (Immobilization level 13000.0 pg/mm2, Rmax 42.0 pg/mm2, ka 331181.332 M-1s-1, kd 1.11 1/s) 5.47.
Consider `O=C(Nc1ccc2c(c1)CNC2)c1cc(=O)[nH]c2c(F)cccc12`, for which the pKD is, setting by setting: (Immobilization level 4900.0 pg/mm2, Rmax 18.0 pg/mm2, ka 230791.194 M-1s-1, kd 7.379 1/s) 4.5; (Immobilization level 5500.0 pg/mm2, Rmax 21.0 pg/mm2, ka 297955.59 M-1s-1, kd 8.334 1/s) 4.55.
For the molecule `O=C(Nc1ccc2c(c1)CNC2)c1cc(Br)cc2[nH]c([C@H]3CCOC3)nc12`, the pKD is 5.96 (Immobilization level 10000.0 pg/mm2, Rmax 19.0 pg/mm2, ka 727525.444 M-1s-1, kd 0.791 1/s); 6.02 (Immobilization level 12000.0 pg/mm2, Rmax 41.0 pg/mm2, ka 451126.44 M-1s-1, kd 0.431 1/s); 6.03 (Immobilization level 13000.0 pg/mm2, Rmax 27.0 pg/mm2, ka 652953.753 M-1s-1, kd 0.609 1/s).
Consider `O=C(NC1CCOCC1)[C@H](Nc1ccc2c(c1)CNC2)c1cc(Cl)cc(C2CC2)c1`, for which the pKD (Immobilization level 10000.0 pg/mm2, Rmax 26.0 pg/mm2, ka 616891.885 M-1s-1, kd 0.14 1/s) worked out at 6.64; the pKD (Immobilization level 12000.0 pg/mm2, Rmax 48.0 pg/mm2, ka 284907.141 M-1s-1, kd 0.112 1/s) was determined as 6.4; the pKD (Immobilization level 13000.0 pg/mm2, Rmax 35.0 pg/mm2, ka 474880.78 M-1s-1, kd 0.123 1/s) amounted to 6.59.
As to `O=C(Nc1ccc2c(c1)CNC2)c1cncc(-c2ccccc2)c1`, the pKD was found to be 4.74 (Immobilization level 4900.0 pg/mm2, Rmax 10.0 pg/mm2, ka 220188.498 M-1s-1, kd 3.981 1/s) and 4.49 (Immobilization level 5500.0 pg/mm2, Rmax 48.0 pg/mm2, ka 177152.77 M-1s-1, kd 5.77 1/s).
Take `N[C@H]1CCc2cc(NC(=O)c3cc(Cl)cc4[nH]ncc34)ccc21`: the pKD is, setting by setting: (Immobilization level 12000.0 pg/mm2, Rmax 40.0 pg/mm2, ka 202508.522 M-1s-1, kd 3.352 1/s) 4.78; (Immobilization level 13000.0 pg/mm2, Rmax 32.0 pg/mm2, ka 287481.012 M-1s-1, kd 4.268 1/s) 4.83.
For `O=C(NC[C@H]1CCCO1)[C@H](Nc1ccc2c(c1)CNC2)c1cc(Cl)cc(C2CC2)c1`, the pKD reads like this: (Immobilization level 10000.0 pg/mm2, Rmax 42.0 pg/mm2, ka 577169.922 M-1s-1, kd 0.179 1/s) 6.51; (Immobilization level 12000.0 pg/mm2, Rmax 59.0 pg/mm2, ka 295597.466 M-1s-1, kd 0.112 1/s) 6.42; (Immobilization level 13000.0 pg/mm2, Rmax 62.0 pg/mm2, ka 409256.138 M-1s-1, kd 0.153 1/s) 6.43.
For `O=C(NCC1CCOCC1)[C@H](Nc1ccc2c(c1)CNC2)c1cc(Cl)cc2[nH]ncc12`, the pKD by setting is: (Immobilization level 10000.0 pg/mm2, Rmax 24.0 pg/mm2, ka 732529.674 M-1s-1, kd 0.501 1/s) 6.17; (Immobilization level 12000.0 pg/mm2, Rmax 44.0 pg/mm2, ka 461664.392 M-1s-1, kd 0.336 1/s) 6.14; (Immobilization level 13000.0 pg/mm2, Rmax 32.0 pg/mm2, ka 718906.653 M-1s-1, kd 0.399 1/s) 6.25.
In the case of `O=C(Nc1ccc2c(c1)CNC2)c1cc(Cl)ccc1-n1ccnc1`, the pKD came to 5.26 (Immobilization level 10000.0 pg/mm2, Rmax 38.0 pg/mm2, ka 298408.653 M-1s-1, kd 1.639 1/s); 5.21 (Immobilization level 12000.0 pg/mm2, Rmax 63.0 pg/mm2, ka 203693.474 M-1s-1, kd 1.266 1/s); 5.29 (Immobilization level 13000.0 pg/mm2, Rmax 40.0 pg/mm2, ka 299200.161 M-1s-1, kd 1.542 1/s).
